Results filed as inconclusive are left out. Entries that show only a call come without a potency. Some structures have more than one record in an assay (separate samples or runs), and their calls can disagree. Active and inactive are the calls of the source. Unless noted, calls come from the whole dose curve; as a rule, active = well fitted curve in the direction sought with a large enough effect in the repeat runs; inconclusive = weak or mixed curves; inactive = no such curve, though single readings can be large; an effect the other way counts as inactive or inconclusive.
How the values were obtained:
[1] = target: Progesterone receptor (Homo sapiens) (UniProt P06401); experiment: qHTS assay to identify small molecule agonists of the progesterone receptor (PR) signaling pathway (AID 1346784; calls by dose curve; note: nearly all actives have a fitted effect of over 30% in size)
Method in brief: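 PR-UAS-bla HEK 293T cells carrying a UAS-driven beta-lactamase reporter were seeded in medium with 2% charcoal-stripped FBS, preincubated 6 hr at 37C, then exposed to compounds in DMSO for 16 hr; agonism was read by LiveBLAzer B/G FRET fluorescence.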

[2] = target: Progesterone receptor (Homo sapiens) (UniProt P06401); experiment: qHTS assay to identify small molecule antagonists of the progesterone receptor (PR) signaling pathway (AID 1346795; active = well fitted inhibition curve with a large enough effect in the signal ratio in the repeat runs, not every such curve was filed as active; the % refers to the signal ratio)
Method in brief: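 PR-UAS-bla HEK293T cells carrying a UAS-driven beta-lactamase reporter were plated in medium with 2% charcoal-stripped FBS and rested 6 hr at 37C. Compounds were added with 1 nM R5020 (final) for 16 hr, then FRET substrate loaded 2 hr at room temperature.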

[3] = qHTS assay to identify small molecule antagonists of the progesterone receptor (PR) signaling pathway - cell viability counter screen (AID 1346798); note: series mostly up to about 92 µM; nearly all actives have a fitted effect of over 50% in size
Method in brief: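 PR-UAS-bla HEK293T cells in medium with 2% charcoal-stripped FBS were treated with compounds plus R5020 for 16 hr at 37C. Cell viability was then read by CellTiter-Glo luminescence after 30 min at room temperature in the same wells.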

[4] = qHTS assay to identify small molecule agonists of the progesterone receptor (PR) signaling pathway - cell viability counter screen (AID 1346799; calls by dose curve; note: nearly all actives have a fitted effect of over 45% in size)
Method in brief: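 PR-UAS-bla HEK293T cells, 3,000 per well in medium with 2% charcoal-stripped FBS, were preincubated 6 hr at 37C, then exposed to compounds for 16 hr; viability was read as CellTiter-Glo luminescence after 30 min at room temperature.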

[5] = qHTS assay to identify small molecule antagonists of the TGF-beta/Smad signaling pathway - cell viability counter screen (AID 1346824); note: nearly all actives have a fitted effect of over 50% in size
Method in brief: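 Cytotoxicity counter-screen run in the same wells as the beta-lactamase Smad reporter read: CellTiter-Glo luminescence after 30 min at room temperature. HEK 293T SBE-bla cells had 5 hr compound exposure at 37 C with TGF-beta1 (0.25 ng/mL stock).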

[6] = qHTS assay to identify small molecule agonists of the TGF-beta/Smad signaling pathway - cell viability counter screen (AID 1346829); note: top concentration of the series differs between compounds; nearly all actives have a fitted effect of over 45% in size
Method in brief: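 HEK 293T SBE-bla line, 5 hr compound exposure at 37 C, multiplexed CellTiter-Glo viability read by luminescence.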

[7] = qHTS assay to identify small molecule agonists of the TGF-beta/Smad signaling pathway (AID 1346859; active = well fitted activation curve with a large enough effect in the signal ratio in the repeat runs, not every such curve was filed as active; the % refers to the signal ratio; note: series mostly up to about 77 µM)
Method in brief: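 HEK 293T cells stably carrying a beta-lactamase reporter driven by the Smad binding element were seeded overnight, exposed to DMSO-dissolved compounds for 5 hr at 37 C, 5% CO2, then loaded with FRET substrate for 2 hr at room temperature.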

[8] = Human pregnane X receptor (PXR) small molecule agonists, qHTS cell viability counter screen (AID 1346977); note: nearly all actives have a fitted effect of over 50% in size
Method in brief: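 PXR-Luc HepG2 cells in medium with 5% charcoal-stripped FBS were pre-incubated 5hr, then exposed to compounds for 24hr at 37C. Viability was read in the same wells by CellTiter-Fluor fluorescence, reagent added after 23hr with a 1hr incubation.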

[9] = Caspase-3/7 induction in HepG2 cells by small molecules, qHTS assay (AID 1346978); note: nearly all actives have a fitted effect of over 15% in size
Method in brief: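 Caspase-3/7 induction was measured by Caspase-Glo 3/7 luminescence (30 min, room temperature) after a 17 hr compound exposure of wild-type HepG2 cells seeded at 2,000 per well and pre-incubated 5 hr.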

[10] = Caspase-3/7 induction in CHO-K1 cells by small molecules, qHTS assay (AID 1346980); note: nearly all actives have a fitted effect of over 15% in size
Method in brief: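 Luminescent Caspase-Glo 3/7 read (30min, room temperature) quantified apoptosis induction. Cells were wild-type CHO-K1, treated with compound for 17hr at 37 C and 5% CO2.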

[11] = Caspase-3/7 induction in HepG2 cells by small molecules, qHTS cell viability counter screen (AID 1346981); note: series mostly up to about 92 µM; nearly all actives have a fitted effect of over 30% in size
Method in brief: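 After a 5-hr attachment period at 37 C and 5% CO2, wild-type HepG2 cells received compounds in DMSO. Sixteen hours later CellTiter-Fluor was dispensed and the fluorescent signal quantified after a further hour.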

[12] = target: Nuclear receptor subfamily 1 group I member 2 (Homo sapiens) (UniProt O75469); experiment: Human pregnane X receptor (PXR) small molecule agonists, qHTS assay (AID 1346982); note: nearly all actives have a fitted effect of over 35% in size
Method in brief: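 Tox21 qHTS; PXR-Luc HepG2; compounds pinned from DMSO; 24 hr, 37 C; ONE-Glo luciferase detection, 30 min room temperature.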

[13] = target: Acetylcholinesterase (Homo sapiens) (UniProt P22303); experiment: Acetylcholinesterase (AChE) small molecule antagonists: colormetric cell-based qHTS assay (AID 1347395; calls by dose curve; note: nearly all actives have a fitted effect of over 30% in size)
Method in brief: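 SH-SY5Y cells, plated overnight at 37 C, were exposed to compounds for 30 min at 37 C and 5% CO2. Acetylthiocholine plus DTNB was then added, and thiocholine from endogenous AChE was quantified colorimetrically after 90 min at 37 C.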

[14] = target: Acetylcholinesterase (Homo sapiens) (UniProt P22303); experiment: Acetylcholinesterase (AChE) small molecule antagonists: enzyme-based qHTS assay (AID 1347397; calls by dose curve; note: nearly all actives have a fitted effect of over 55% in size; note: potency is the fitted concentration of half-maximal effect); conditions: Potency: AChE enzyme activity inhibition
Method in brief: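 Colorimetric DTNB readout of acetylthiocholine hydrolysis, 10 min at room temperature, after 30 min room-temperature exposure of 50 mU/mL recombinant human enzyme to compound; DMSO vehicle control.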

[15] = target: Thyrotropin-releasing hormone receptor (Homo sapiens) (UniProt P34981); experiment: qHTS assay to identify small molecule antagonists of the thyrotropin-releasing hormone receptor (TRHR) signaling pathway (AID 1346877; active = well fitted inhibition curve with a large enough effect in the repeat runs, not every such curve was filed as active; note: series mostly up to about 51 µM)
Method in brief: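 Calcium signal in dye-loaded TRHR/HEK293 cells; compounds added 5 min before TRH (1 nM final); fluorescence monitored 3 min at 1 s steps.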

[16] = target: Thyrotropin-releasing hormone receptor (Homo sapiens) (UniProt P34981); experiment: qHTS assay to identify small molecule agonists of the thyrotropin-releasing hormone receptor (TRHR) signaling pathway (AID 1346891; calls by dose curve; note: series mostly up to about 58 µM)
Method in brief: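 TRHR-expressing HEK293 cells were plated 18 h at 37 °C/5% CO2, loaded with calcium dye 2 h at 37 °C, then given compound in DMSO; fluorescence was read kinetically for 3 min at 1 s intervals.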

[17] = Caspase-3/7 induction in CHO-K1 cells by small molecules, qHTS cell viability counter screen (AID 1346979); note: nearly all actives have a fitted effect of over 35% in size
Method in brief: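 Wild-type CHO-K1 cells were seeded at 1,500 per well, rested 5hr at 37 C, then exposed to compounds in DMSO. After 16hr, CellTiter-Fluor reagent was added and fluorescence read 1hr later as the viability measure.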

[18] = target: Nuclear receptor subfamily 1 group I member 2 (Rattus norvegicus) (UniProt Q9R1A7); experiment: Rat pregnane X receptor (rPXR) activation by small molecules, qHTS assay (AID 1346983); conditions: rPXR luciferase reporter cells, One-Glo luminescence, 24 h; stronger effect = higher value; note: nearly all actives have a fitted effect of over 20% in size
Method in brief: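 Luminescent readout (One-Glo luciferase, 30 min room temperature) followed 24 hr compound treatment at 37 C of rPXR cells plated 2,000 per well and preincubated 5hr; qHTS format with compounds delivered in DMSO.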

[19] = target: Nuclear receptor subfamily 1 group I member 2 (Homo sapiens) (UniProt O75469); experiment: CYP3A4 induction through human pregnane X receptor (PXR) by small molecules, qHTS assay (AID 1346984); note: nearly all actives have a fitted effect of over 40% in size
Method in brief: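 Cells (DPX-2; HepG2 with PXR element plus CYP3A4-promoter luciferase) settled 5hr, then were treated 24hr at 37C. A 3hr, 3uM-final Luciferin-IPA step preceded luminescence measurement with One-Glo.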

[20] = target: Nuclear receptor subfamily 1 group I member 2 (Homo sapiens) (UniProt O75469); experiment: Human pregnane X receptor (PXR) activation by small molecules, qHTS assay (AID 1346985); note: nearly all actives have a fitted effect of over 40% in size
Method in brief: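 DPX-2 cells (HepG2 co-transfected with a PXR response element and a CYP3A4-promoter luciferase construct) were seeded at 2,000 per well, rested 5 hr at 37C, then exposed to DMSO-dissolved compounds for 24 hr. Activation was read as luciferase luminescence.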

Nuclear receptor subfamily 1 group I member 2 (Homo sapiens), sequence (O75469 whole entry, looked up): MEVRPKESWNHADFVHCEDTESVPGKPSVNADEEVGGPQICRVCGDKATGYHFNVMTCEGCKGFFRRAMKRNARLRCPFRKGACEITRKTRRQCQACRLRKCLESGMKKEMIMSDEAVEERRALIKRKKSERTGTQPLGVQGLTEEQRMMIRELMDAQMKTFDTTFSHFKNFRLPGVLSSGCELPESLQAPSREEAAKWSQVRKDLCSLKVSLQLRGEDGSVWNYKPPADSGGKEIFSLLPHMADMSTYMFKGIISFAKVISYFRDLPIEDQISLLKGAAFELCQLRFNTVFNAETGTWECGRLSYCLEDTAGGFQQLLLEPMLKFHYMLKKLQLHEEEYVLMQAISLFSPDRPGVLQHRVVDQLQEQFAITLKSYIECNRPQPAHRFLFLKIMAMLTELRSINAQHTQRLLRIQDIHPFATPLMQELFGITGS
Thyrotropin-releasing hormone receptor (Homo sapiens), sequence (P34981 whole entry, looked up): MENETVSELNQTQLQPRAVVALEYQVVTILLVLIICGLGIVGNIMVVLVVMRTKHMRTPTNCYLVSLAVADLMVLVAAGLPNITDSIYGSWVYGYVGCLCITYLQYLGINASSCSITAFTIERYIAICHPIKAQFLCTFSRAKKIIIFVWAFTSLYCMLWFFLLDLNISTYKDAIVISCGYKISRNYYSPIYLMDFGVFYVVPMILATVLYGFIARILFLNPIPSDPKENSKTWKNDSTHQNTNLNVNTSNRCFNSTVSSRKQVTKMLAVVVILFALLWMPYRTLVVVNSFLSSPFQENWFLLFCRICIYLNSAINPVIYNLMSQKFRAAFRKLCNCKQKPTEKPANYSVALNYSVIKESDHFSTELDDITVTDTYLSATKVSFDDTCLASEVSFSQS
Progesterone receptor (Homo sapiens), sequence (P06401 whole entry, looked up): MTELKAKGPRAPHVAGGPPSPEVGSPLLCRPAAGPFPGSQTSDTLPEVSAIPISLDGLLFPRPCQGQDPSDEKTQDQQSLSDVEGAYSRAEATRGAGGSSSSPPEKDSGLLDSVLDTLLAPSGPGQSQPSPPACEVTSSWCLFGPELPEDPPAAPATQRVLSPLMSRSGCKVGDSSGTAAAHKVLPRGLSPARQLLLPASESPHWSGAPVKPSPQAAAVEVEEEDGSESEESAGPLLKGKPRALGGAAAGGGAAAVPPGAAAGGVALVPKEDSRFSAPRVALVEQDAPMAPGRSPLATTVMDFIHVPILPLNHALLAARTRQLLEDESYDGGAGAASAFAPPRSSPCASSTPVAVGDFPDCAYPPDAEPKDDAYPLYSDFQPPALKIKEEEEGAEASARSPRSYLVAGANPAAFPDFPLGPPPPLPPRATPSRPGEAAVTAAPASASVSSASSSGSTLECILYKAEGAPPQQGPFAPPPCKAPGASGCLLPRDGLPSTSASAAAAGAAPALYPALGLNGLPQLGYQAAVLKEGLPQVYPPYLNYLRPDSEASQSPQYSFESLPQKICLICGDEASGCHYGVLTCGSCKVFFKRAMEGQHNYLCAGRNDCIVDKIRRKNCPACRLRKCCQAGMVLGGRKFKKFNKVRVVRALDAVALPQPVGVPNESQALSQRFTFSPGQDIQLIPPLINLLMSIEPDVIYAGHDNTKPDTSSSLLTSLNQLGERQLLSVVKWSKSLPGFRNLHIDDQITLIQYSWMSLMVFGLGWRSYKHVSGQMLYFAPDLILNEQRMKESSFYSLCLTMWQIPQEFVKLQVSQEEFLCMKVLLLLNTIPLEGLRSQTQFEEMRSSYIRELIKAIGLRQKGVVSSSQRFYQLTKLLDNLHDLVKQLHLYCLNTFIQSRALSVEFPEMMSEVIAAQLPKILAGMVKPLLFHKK
Acetylcholinesterase (Homo sapiens), sequence (P22303 whole entry, looked up): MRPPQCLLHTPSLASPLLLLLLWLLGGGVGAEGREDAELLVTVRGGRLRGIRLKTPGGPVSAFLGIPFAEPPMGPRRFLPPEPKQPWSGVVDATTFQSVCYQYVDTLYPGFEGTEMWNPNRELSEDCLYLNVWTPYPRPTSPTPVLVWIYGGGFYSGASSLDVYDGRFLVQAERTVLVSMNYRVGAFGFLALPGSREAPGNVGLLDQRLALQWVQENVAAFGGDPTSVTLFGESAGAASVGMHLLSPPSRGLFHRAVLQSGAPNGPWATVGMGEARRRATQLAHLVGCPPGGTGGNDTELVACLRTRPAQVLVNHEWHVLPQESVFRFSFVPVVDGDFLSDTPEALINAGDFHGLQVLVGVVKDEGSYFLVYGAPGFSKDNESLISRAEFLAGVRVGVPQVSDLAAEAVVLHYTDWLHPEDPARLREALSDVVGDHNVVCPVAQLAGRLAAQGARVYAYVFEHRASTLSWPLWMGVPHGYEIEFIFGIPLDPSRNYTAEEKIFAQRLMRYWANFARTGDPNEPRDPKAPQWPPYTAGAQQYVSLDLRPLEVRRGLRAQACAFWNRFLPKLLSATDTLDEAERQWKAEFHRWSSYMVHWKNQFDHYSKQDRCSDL
Nuclear receptor subfamily 1 group I member 2 (Rattus norvegicus), sequence (Q9R1A7 whole entry, looked up): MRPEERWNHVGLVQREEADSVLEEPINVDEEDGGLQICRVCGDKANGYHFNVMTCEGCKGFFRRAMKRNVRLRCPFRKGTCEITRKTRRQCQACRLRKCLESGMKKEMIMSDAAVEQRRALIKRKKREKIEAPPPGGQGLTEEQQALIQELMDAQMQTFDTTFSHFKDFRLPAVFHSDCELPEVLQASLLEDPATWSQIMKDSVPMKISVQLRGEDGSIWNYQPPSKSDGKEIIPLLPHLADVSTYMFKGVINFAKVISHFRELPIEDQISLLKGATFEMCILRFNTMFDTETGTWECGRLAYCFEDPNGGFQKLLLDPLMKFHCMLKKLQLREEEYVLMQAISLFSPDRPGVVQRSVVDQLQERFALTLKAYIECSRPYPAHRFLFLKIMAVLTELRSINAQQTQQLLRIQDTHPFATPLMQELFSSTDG

Structure (SMILES)	Potency [1]	Potency [2]	Potency [3]	Potency [4]	Potency [5]	Potency [6]	Potency [7]	Potency [8]	Potency [9]	Potency [10]	Potency [11]	Potency [12]	Potency [13]	Potency [14]	Potency [15]	outcome [16]	Potency [17]	max activation [18]	Potency [19]	outcome [20]
C[N+](C)(C)CC(=O)[O-]	inactive	inactive	inactive	inactive	inactive	inactive	inactive	inactive	inactive	inactive	inactive	inactive	inactive	inactive	–	–	–	–	–	–
CC(C)(C#N)N=NC(C)(C)C#N	inactive	inactive	inactive	inactive	–	inactive	inactive	inactive	inactive	inactive	inactive	inactive	inactive	inactive	inactive	inactive	–	–	–	–
C[N+](C)(C)CC(=O)O	inactive	inactive	inactive	inactive	inactive	inactive	inactive	inactive	inactive	inactive	inactive	inactive	inactive	inactive	–	–	inactive	-1.07% (inactive)	inactive	inactive
N#CCCCCC#N	inactive	inactive	inactive	inactive	–	inactive	inactive	inactive	inactive	inactive	inactive	inactive	inactive	inactive	inactive	inactive	inactive	–	–	–
Brc1ccc(Br)cc1	inactive	inactive	inactive	inactive	inactive	inactive	inactive	inactive	inactive	inactive	inactive	inactive	inactive	inactive	–	–	–	–	–	–
ClCc1ccccn1	inactive	inactive	inactive	inactive	–	inactive	inactive	inactive	inactive	inactive	inactive	inactive	inactive	inactive	inactive	inactive	inactive	–	–	–
CCC/C=N/O	inactive	inactive	inactive	inactive	–	inactive	inactive	inactive	inactive	inactive	inactive	inactive	inactive	34.2 µM (active) and inactive	inactive	inactive	–	–	–	–
Clc1cccc(Cl)c1	inactive	inactive	inactive	inactive	–	inactive	inactive	inactive	inactive	inactive	inactive	inactive	inactive	inactive	inactive	inactive	inactive	–	–	–

— PubChem BioAssay (Tox21)
